Screening data from PubChem BioAssay.
m-calpain inh: inhibitors of pig calpain II, primary screen, biochemical, fluorogenic peptide substrate, 1536-well; purified calpain II, 30 min; AID 1236, 2008; inhibition, % at 16 µM; actives 0.37% (n = 220,000);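 active = inhibition above about 50%, limit read from the data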
EP2 antag: human EP2 receptor antagonists, primary screen, TR-FRET cAMP, C6 glioma cells; Prostaglandin E2 receptor EP2 subtype (Homo sapiens), P43116; C6 glioma cells expressing human EP2; cells stimulated with saturating PGE2; inhibition, % at 25 µM; actives 0.52% (n = 260,000); AID 1422, 2008;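 active = percent inhibition above 40 after rounding to a whole number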;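 note: rat C6 glioma host cells with rolipram phosphodiesterase inhibitor present; the protocol text gives 20 µM as final concentration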
EP2 mod: EP2 receptor modulators, cAMP readout, primary screen, cell-based, HTRF cAMP, PGE2 stimulation | AID 940, 2007 | actives 0.83% (n = 260,000) | induction, % at 25 µM | EP2-expressing cells, cAMP HTRF FRET, PGE2 co-stimulation | Prostaglandin E2 receptor EP2 subtype (Homo sapiens), P43116;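 active = compounds whose cAMP rise, as percent of the full-agonist control response, exceeds 60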;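 note: rat C6 glioma line stably carrying human EP2 under a CMV promoter; the protocol text gives 20 µM as final concentration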
Furin inhibitor: human furin inhibitors, primary screen, biochemical, fluorescence intensity; P09958; actives 0.061% (n = 220,000); inhibition, % at 20 µM or 30 µM; purified furin, fluorogenic substrate cleavage; in the data active = inhibition above about 25%
Target sequence (P09958 108-714 limits assumed): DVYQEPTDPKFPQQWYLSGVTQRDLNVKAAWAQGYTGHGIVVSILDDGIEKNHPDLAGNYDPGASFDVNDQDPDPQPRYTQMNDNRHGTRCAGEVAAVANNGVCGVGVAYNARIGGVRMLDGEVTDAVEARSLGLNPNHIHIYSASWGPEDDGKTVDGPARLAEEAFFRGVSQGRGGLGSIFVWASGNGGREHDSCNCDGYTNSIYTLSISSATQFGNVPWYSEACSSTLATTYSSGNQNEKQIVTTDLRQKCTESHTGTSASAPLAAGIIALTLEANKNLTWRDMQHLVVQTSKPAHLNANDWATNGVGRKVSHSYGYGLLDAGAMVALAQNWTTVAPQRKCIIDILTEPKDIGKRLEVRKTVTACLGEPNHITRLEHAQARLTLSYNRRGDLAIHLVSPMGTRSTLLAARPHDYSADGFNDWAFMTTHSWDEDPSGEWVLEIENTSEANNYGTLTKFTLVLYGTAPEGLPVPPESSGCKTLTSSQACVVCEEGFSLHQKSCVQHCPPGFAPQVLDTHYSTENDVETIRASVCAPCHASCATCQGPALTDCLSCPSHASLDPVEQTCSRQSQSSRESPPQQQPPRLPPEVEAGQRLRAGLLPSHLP
HMGR II inh: inhibitors of E. faecalis class II HMGR, primary screen, biochemical, Enterococcus faecalis; HMG-CoA reductase (Enterococcus faecalis, mvaE); purified E. faecalis HMGR, NADPH absorbance 340 nm kinetic; AID 1066, 2008; inhibition, % at 10 µM; actives 0.41% (n = 190,000);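 active = inhibition above a set limit, the median over all tested compounds plus 3 SD, cut at about 9.5% in these data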;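 note: enzyme runs in reverse so mevalonate oxidation gives rising NADPH absorbance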
EP2 cAMP induct: cAMP induction in EP2, EP4, beta2-AR and parental cells, confirmation, counter-screen for EP2 modulator project, cell-based, five parallel assays, C6 glioma, HEK293. shares compounds with EP2 mod. cAMP HTRF induction; plus low (about EC15) PGE2 agonist. calls only at 20 µM (by protocol). actives 47% (n = 1,300). AID 1080, 2008;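 active = cAMP induction above 50% in the main assay while under 30% in all four parallel counter assays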;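 note: rat C6 glioma cells stably expressing human EP2 receptor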
Each line names hits and unclear results; the compound was inactive in the other large screens (follow-up assays come after a bar, where shown); ! = not active in a repeat. An excerpt weighted towards active compounds, which were near 1.9% of everything screened.

CCc1ccc(NC(=O)COC(=O)C2CC(=O)N(c3ccc(OC(C)C)cc3)C2)cc1 (stereo not drawn)	none (no result: m-calpain inh, Furin inhibitor, HMGR II inh)
O=C(O)[C@@H]1[C@H](C(=O)O)[C@@H](C(=O)O)C[C@H]1C(=O)O	EP2 mod 60.7 (no result: m-calpain inh, Furin inhibitor, HMGR II inh) | EP2 cAMP induct inactive
CC(C)(C)C1CCC(OC(=O)c2ccncc2)CC1 (stereo not drawn)	EP2 mod 84.3 | EP2 cAMP induct inactive
CCOC(=O)c1c(N)sc(-c2ccccc2)c1C	EP2 mod 72.7 | EP2 cAMP induct inactive
O=C(CSc1ncnc2c1oc1ccccc12)Nc1ccc2c(c1)OCCO2	none
O=C(c1ccc(Br)o1)N(Cc1ccccc1)Cc1ccccc1	none (no result: EP2 antag) | EP2 cAMP induct active
CC(=O)NNc1ncnc2c1cnn2-c1ccc(C)cc1	none
COc1cccc(OC)c1C(=O)Nc1nc(-c2ccc3c(c2)CCN3C(=O)C(C)C)cs1	none (no result: m-calpain inh, Furin inhibitor, HMGR II inh)
Cc1nc(NC(C)c2ccccc2)c2c3c(sc2n1)CCC3 (stereo not drawn)	EP2 mod 70.9 | EP2 cAMP induct inactive
CC1=C(C(=O)OCC(C)C)[C@]23C(=O)c4ccccc4[C@@]2(O1)OC(N)=C3C#N	none
CCOC(=O)c1c(N)nn(C(=O)C(C)(C)C)c1-c1ccccc1	EP2 mod 78.0 | EP2 cAMP induct active
Cc1cccc(/C=N/Nc2cc(N3CCOCC3)nc(N3CCOCC3)n2)c1	EP2 mod 79.5 | EP2 cAMP induct active
Cc1noc2ncnc(Sc3c(Cl)cccc3Cl)c12	EP2 mod 66.1 | EP2 cAMP induct inactive
CC(C)(C)C1CCC(OC(=O)c2cncc(Br)c2)CC1 (stereo not drawn)	none
CCOP(=O)(c1ccccc1)c1nc(-c2ccccc2Cl)oc1N1CCCCC1 (stereo not drawn)	EP2 mod 71.5 | EP2 cAMP induct active
O=S(=O)(c1ccc(Cl)cc1)c1snnc1-c1ccccc1	none
COc1ccc2[nH]c(=O)c(CN(Cc3ccc(C)cc3)C(c3nnnn3C(C)(C)C)C(C)C)cc2c1 (stereo not drawn)	none (no result: m-calpain inh, Furin inhibitor, HMGR II inh)
CCC(=O)N1CCN(c2nc(-c3ccccc3)c3c(c2C#N)CCCC3)CC1	EP2 mod 80.9 | EP2 cAMP induct inactive
CC1CCN(CC(=O)O)CC1	none (no result: m-calpain inh, Furin inhibitor, HMGR II inh)
CCOc1ccc2cc(C#N)c(SCC(=O)NC(C)CC)nc2c1 (stereo not drawn)	EP2 mod 69.2 | EP2 cAMP induct inactive
CC(=O)c1sc2nc(-c3ccc(C)cc3)c3c(c2c1N)CCCC3	EP2 mod 72.1 | EP2 cAMP induct active
Cc1ccc(Cn2cccc2C2=NC(C)CO2)cc1 (stereo not drawn)	none
CNC(=O)C(=O)Nc1c(C)cc(C)cc1C	none
N#Cc1sc2nc(C3CC3)cc(-c3ccccc3)c2c1N	EP2 mod 83.4 | EP2 cAMP induct active
COCCCN1C(=O)C(O)=C(C(=O)c2cccs2)C1c1ccc(C(C)(C)C)cc1 (stereo not drawn)	none (no result: m-calpain inh, Furin inhibitor, HMGR II inh)
O=S(=O)(O)c1ccc2c(N=Nc3c(O)ccc4ccccc34)cccc2c1	EP2 antag 40.9, EP2 mod 75.3 (no result: m-calpain inh, Furin inhibitor, HMGR II inh) | EP2 cAMP induct inactive
N#CNC(N)=Nc1ccc(Cl)cc1	none (no result: m-calpain inh, Furin inhibitor, HMGR II inh)
CCOC(=O)c1ccccc1NC(=O)CSc1ncc(C(=O)OCC)c(N)n1	EP2 mod 65.5! | EP2 cAMP induct inactive
CN(C)c1ccc(CN(CCCn2ccnc2)Cc2cccs2)cc1	none (no result: m-calpain inh, Furin inhibitor, HMGR II inh)
CCOc1ccc(OCC)c(NC(=O)CSc2ncnc3sc4c(c23)CCC4)c1	none (no result: m-calpain inh, Furin inhibitor, HMGR II inh)
N#Cc1c(N)nc2c3c(sc(=N)c2c1N)NC(=O)CC3c1c(F)cccc1Cl (stereo not drawn)	EP2 mod 67.8 | EP2 cAMP induct active
CCOP(=O)(OCC)c1nc(-c2cccc([N+](=O)[O-])c2)oc1N1CCCCC1	none
CCN(CCCCCCN(C)C)Cc1cc2ccccc2o1	none (no result: m-calpain inh, Furin inhibitor, HMGR II inh)
CCOC(=O)c1cc[n+](CC(=O)c2ccc(C)cc2)cc1	none (no result: m-calpain inh, Furin inhibitor, HMGR II inh)
CCS(=O)(=O)c1ccc(N)cc1	none
CC1(C)CC(Nc2ccc(C(F)(F)F)cc2[N+](=O)[O-])CC(C)(C)N1	none
CC(C)C(=O)N1CCN(c2ccccc2NC(=O)c2ccccc2F)CC1	none (no result: m-calpain inh, Furin inhibitor, HMGR II inh)
O=S(Cc1cc(Sc2ccccc2)nc(-c2ccccc2)n1)c1ccccc1 (stereo not drawn)	EP2 mod 71.5 | EP2 cAMP induct active
O=C(Cc1ccc(F)cc1)Nc1ccccc1Sc1ccccc1	EP2 mod 82.7 | EP2 cAMP induct active
CC(C)(Oc1ccc(Cl)cc1)C(=O)N(Cc1ccccc1)c1ccccn1	EP2 mod 68.5 | EP2 cAMP induct active
Cc1cc(=O)oc(C)c1C(=O)OC(C(=O)c1ccccc1)c1ccccc1 (stereo not drawn)	EP2 mod 67.0 | EP2 cAMP induct inactive
CCOC(=O)c1c(C)nc2sc3c(c2c1-c1ccc(OC)cc1)NC(c1ccccc1)NC3=O (stereo not drawn)	none
Cc1ccc(/C=N/Nc2cc(C)nc(N3CCOCC3)n2)cc1	none (no result: HMGR II inh)
C=CCc1cccc(C=Nc2cc(Br)ccc2O)c1O	EP2 mod 66.8 | EP2 cAMP induct active
Cc1nnc(SCC(=O)N2c3ccccc3C(C)(c3ccccc3)CC2(C)C)s1 (stereo not drawn)	EP2 mod 67.2 | EP2 cAMP induct inactive
COc1ccccc1/C=C/C(=O)OCC(=O)Nc1ccccc1Sc1ccccc1	EP2 mod 71.5, HMGR II inh 11.2 | EP2 cAMP induct active
C/C(=N\O)C(=O)OC1CC(C)CCC1C(C)C (stereo not drawn)	none | EP2 cAMP induct active
O=C(Nc1ccccc1-c1nc2ccccc2s1)C1=COCCO1	EP2 mod 73.8 | EP2 cAMP induct inactive
Cn1c(N2CCC(C(=O)Nc3ccc4c(c3)OCO4)CC2)nc2ccccc21	none (no result: m-calpain inh, Furin inhibitor, HMGR II inh)
Cn1c(C(=O)OC(C(=O)NC2CCCC2)c2ccc(F)cc2)cc2sccc21 (stereo not drawn)	none (no result: m-calpain inh, Furin inhibitor, HMGR II inh)
CC12CCC(C(=O)N(CSC(=S)N/N=C\c3ccccc3Cl)C1=O)C2(C)C (stereo not drawn)	EP2 mod 69.6 | EP2 cAMP induct inactive
O=C(O)c1ccc(-c2ccccc2Cl)o1	EP2 mod 69.4 | EP2 cAMP induct inactive
COc1ccc2[nH]cc(CCNC(=O)C3CCCN(c4nc5ccccc5n4C)C3)c2c1 (stereo not drawn)	none (no result: m-calpain inh, Furin inhibitor, HMGR II inh)
CCC(C)N(C)C(=O)c1cc2ccccc2c(-c2ccccc2Cl)n1 (stereo not drawn)	EP2 mod 69.8! | EP2 cAMP induct inactive
Fc1ccccc1NC(=S)N(CCN1CCCCCC1)Cc1cccs1	none
Cc1cccc(OCc2n[nH]c(=S)n2Cc2ccccc2)c1	none | EP2 cAMP induct inactive
Cc1nc2ccccc2n1CC(O)COc1ccc(Cl)cc1Cl (stereo not drawn)	none (no result: m-calpain inh, Furin inhibitor, HMGR II inh)
